Experimental findings from ChEMBL document CHEMBL3433997, “St. Jude Leishmania screening dataset” (2016) are described below.

SMILES strings stand for the structures. “And” between values parts separate entries of the source, which are not always exact repeats. Identical values can stand only once.

In the experiment the target is Glucose transporter (Leishmania mexicana) (UniProt O61059). The experiment can be described thus: ST_JUDE_LEISH: Cytotoxicity at 2uM final concentration against transgenic Leishmania Mexicana promastigotes LmGT2 that are glucose transport deficient and complemented with the L. Mexicana glucose transporter 2. Activity is measured by DNA content using SYBR green in vitro. In kind it is functional.
Broadly, the inhibition is the drop in the measured response relative to a control, in per cent. For `C=C[C@H]1CN2CC[C@H]1C[C@H]2[C@H](O)c1ccnc2ccccc12`, the inhibition amounted to 1.5%. In the case of `CCCCCCC(CC)c1cc(O)c2c(c1)OC(C)(C)c1ccncc1-2` (centres undefined) it was -0.4%.

Take `O=C(C=C1c2ccccc2-c2ccccc21)NC1CCC(CN2CCC(c3c[nH]c4ccccc34)CC2)CC1` (centres undefined): the inhibition is -0.17% and -1.28%.

`CC[C@H]1CN2CC[C@H]1C[C@H]2[C@H](O)c1cc(-c2ccc(C)cc2)nc2ccc(OC)cc12`: the inhibition was -0.1%. In the case of `S=C(NCCc1ccc(Cl)cc1)NC1CCC(CN2CCC(c3c[nH]c4ccccc34)CC2)CC1` (centres undefined) it was -2.05% and -1.85%; in that of `Cc1[nH]c2ccc(O)cc2c1C1CCN(CC2CCC(NC(=O)/C=C/c3ccc(Cl)c(Cl)c3)CC2)CC1` (centres undefined), 0.57%; in that of `CCOC(=O)c1c(CN2CCN(C)CC2)n(Cc2ccccc2)c2cc(Br)c(O)cc12`, 12.7%. In the case of `CC[C@H]1CN2CC[C@H]1C[C@H]2[C@H](O)c1cc(/C=C/c2ccccc2)nc2ccc(OC)cc12` it was -0.2%. Regarding `C=C[C@H]1CN2CC[C@H]1C[C@H]2[C@H](O)c1cc(-c2ccc(Cl)cc2)nc2ccc(OC)cc12`, the inhibition is 1.31%. For `CCCCC/C=C/C(=O)NC1CCC(CN2CCC(c3c[nH]c4ccccc34)CC2)CC1` (centres undefined), the inhibition came to 4.05%. In the case of `CC(Cc1ccc(SC(C)(C)C)cc1)NCC(O)c1cccc(Cl)c1` (centres undefined) it was -0.72%. To `Cc1cc2ccc(CNCCc3ccccc3Br)cc2nc1N` belongs 3.87%; to `Oc1ccc(Cl)cc1CN1CCC(CCOC(c2ccccc2)c2ccccc2)CC1`, 7.84%.

For the compound `CCN(Cc1ccccc1)CC(O)c1ccc(Cl)c(Cl)c1` (centres undefined), the inhibition is 1.21%.

With `COC(=O)CN(C(=O)/C=C/c1ccc(Cl)c(Cl)c1)C1CCC(CN2CCC(c3c[nH]c4ccccc34)CC2)CC1` (centres undefined), the inhibition came to 2.24%. In the case of `CN1CC[C@H](N(Cc2ccccc2F)c2ccc(C#N)c(Cl)c2)C1` it was 4.63%; in that of `COCCNCc1cccc(-c2cccc(CN(C(=O)Nc3ccccc3)C3CCN(Cc4ccccc4)CC3)c2)c1`, 1.33%; in that of `CN(c1ccc(NC(=O)CCOc2ccccc2)cc1)C1CCN(Cc2cccc(O)c2)CC1`, -0.97%. To `Cc1[nH]c2ccccc2c1C1CCN(CC2CCC(NC(=O)/C=C/c3ccc(Cl)c(Cl)c3)CC2)CC1` (centres undefined) belongs 7.15%; to `O=C(C=Cc1ccccc1O)N1CCC(CN2CCC(c3c[nH]c4ccccc34)CC2)CC1`, 2.49%; to `CCCCn1c(C)c(C(=O)OCC)c2cc(OC(C)=O)c(Br)cc21`, 3.29%. To `CN(c1cc(NC(=O)c2ccc(F)cc2)ccn1)C1CCN(Cc2cccc(F)c2)CC1` belongs 3.83%; to `CC[C@H]1CN2CC[C@H]1C[C@@H]2[C@H](O)c1ccnc2ccc(O)cc12`, 0.24%. Regarding `C/C=C1/CN2CC[C@H]1C[C@H]2[C@H](O)c1ccnc2ccc(O)cc12`, the inhibition is -0.61%. To `O=C(/C=C/c1cc(F)c(F)cc1F)N1CCC(CN2CCC(c3c[nH]c4ccccc34)CC2)CC1` belongs 0.46%; to `CC(C)(C)c1ccc(Cn2nc(C(=O)N3CCN(C(=O)C4CCCO4)CC3)c3ccccc32)cc1` (centres undefined), -3.52%; to `O=[N+]([O-])c1ccc(Oc2c(Cl)cc(S(=O)(=O)N3CCC(CN4CCC(c5c[nH]c6ccccc56)CC4)CC3)cc2Cl)c(Cl)c1`, 3.15%. In the case of `CCOc1ccc(Br)cc1/C=C/C(=O)Nc1ccc2c(c1)C1CCC2N1C` (centres undefined) it was 3.45%. In the case of `CSc1nccc(-c2ccc(S(=O)(=O)NC3CCC(CN4CCC(c5c[nH]c6ccccc56)CC4)CC3)s2)n1` (centres undefined) it was 2.7% and 0.3%; in that of `C=CCOc1ccccc1CNCC(O)c1cccc(C(F)(F)F)c1` (centres undefined), 2.61%.

Turning to `CC(Cc1ccc(OCc2ccccc2)cc1)NCC(O)c1cccc(Cl)c1` (centres undefined), the inhibition is 4.23%.

In the case of `CC(C)CNCc1ccc(-c2ccc(CN(C(=O)NC3CCCCC3)C3CCN(Cc4ccccc4)CC3)cc2)cc1`, the inhibition worked out at 6.77%.

In the case of `COC(=O)c1ccc(CC(C)NCC(O)c2ccccc2Cl)cc1` (centres undefined), the inhibition worked out at 1.21%. To `Cc1[nH]c2ccc(NS(C)(=O)=O)cc2c1C1CCN(CC2CCN(C(=O)/C=C/c3ccc(Cl)c(Cl)c3)CC2)CC1` belongs -0.21%; to `CCCCCC(C)C(C)c1cc(O)c2c(c1)OC1(C(C)C)CC(O)C(C)C2C1` (centres undefined), 6.4%; to `O=C(NCCC1CCN(CCc2c[nH]c3ccccc23)CC1)Nc1ccc(Cl)c(Cl)c1`, 3%. With `O=C(NC1CCC(CN2CCC(c3c[nH]c4ccccc34)CC2)CC1)c1ccc(-c2ccccc2[N+](=O)[O-])o1` (centres undefined), the inhibition is -0.67%.

Consider `O=C(Nc1ccc(Cl)c(Cl)c1)N1CCC(CN2CCC(c3c[nH]c4ccccc34)CC2)CC1`, for which the inhibition was determined as 4.11%.

On to `O=C(/C=C/c1ccc(F)c(C(F)(F)F)c1)N1CCC(CN2CCC(c3c[nH]c4ccccc34)CC2)CC1`, for which the inhibition came to 0.74%.
